Laboratory results reported in PubChem BioAssay AID1159580 (chemical genetic matrix, 2015).
Screen size: about 5,500 compounds; about 2,000 (36%) were called active. Roughly 18% stayed inconclusive and do not appear here. Rule as the data show it: active = normalized growth mostly below about 0.91 (no sharp cut-off); inconclusive = no clear call, values can overlap the other calls; inactive = mostly above about 0.92. The list shows a part of the results.

Test: chemical genetic growth profiling, strain panel (AID 1159580);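 also: tested at 20 µM; growth read once vehicle control cultures reached saturation at 30 °C; 1 = growth at the plate median or of vehicle wells; lower values mean less growth of the strain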
Conditions: S. cerevisiae deletion strains, growth OD

Measured: normalized growth

O=C(Nc1cc(Cl)ccc1O)c1ccccc1CSc1ccc(Cl)cc1
inactive: locus YAR019C, strain CDC15, stronger effect = lower value 0.977 | locus YBL105C, strain PKC1, stronger effect = lower value 0.984 | locus YBR135W, strain CKS1, stronger effect = lower value 0.985 | locus YBR136W, strain MEC1, stronger effect = lower value 0.98 | locus YBR160W, strain CDC28, stronger effect = lower value 0.979 | locus YDL017W, strain CDC7, stronger effect = lower value 0.986 | locus YDL028C, strain MPS1, stronger effect = lower value 0.985 | locus YDL101C, strain DUN1, stronger effect = lower value 0.989 | locus YDL108W, strain KIN28, stronger effect = lower value 0.981 | locus YDL132W, strain cdc53, stronger effect = lower value 0.988 | locus YDL214C, strain PRR2, stronger effect = lower value 0.823 | locus YDR052C, strain DBF4, stronger effect = lower value 0.983 | locus YDR054C, strain cdc34, stronger effect = lower value 0.979 | locus YDR226W, strain ADK1, stronger effect = lower value 0.976 | locus YDR477W, strain SNF1, stronger effect = lower value 0.8 | locus YER123W, strain YCK3, stronger effect = lower value 0.749 | locus YER133W, strain GLC7, stronger effect = lower value 0.839 | locus YFL009W, strain cdc4, stronger effect = lower value 0.981 | locus YFL029C, strain CAK1, stronger effect = lower value 0.977 | locus YFR003C, strain YPI1, stronger effect = lower value 0.979 | locus YFR028C, strain CDC14, stronger effect = lower value 0.986 | locus YGR040W, strain KSS1, stronger effect = lower value 0.794 | locus YGR052W, strain FMP48, stronger effect = lower value 0.685 | locus YGR092W, strain DBF2, stronger effect = lower value 0.571 | locus YHR079C, strain IRE1, stronger effect = lower value 0.683 | locus YHR082C, strain KSP1, stronger effect = lower value 0.652 | locus YHR205W, strain SCH9, stronger effect = lower value 0.785 | locus YIL147C, strain SLN1, stronger effect = lower value 0.981 | locus YJL095W, strain BCK1, stronger effect = lower value 0.502 | locus YJL128C, strain PBS2, stronger effect = lower value 0.922 | locus YJL157C, strain FAR1, stronger effect = lower value 0.783 | locus YJR016C, strain ILV3, stronger effect = lower value 0.987 | locus YJR066W, strain TOR1 (second series), stronger effect = lower value 0.765 | locus YJR066W, strain TOR1, stronger effect = lower value 0.647 | locus YKL048C, strain ELM1, stronger effect = lower value 0.888 | locus YKL067W, strain YNK1, stronger effect = lower value 0.835 | locus YKL193C, strain SDS22, stronger effect = lower value 0.988 | locus YKL203C, strain TOR2, stronger effect = lower value 0.784 | locus YLR133W, strain CKI1, stronger effect = lower value 0.776 | locus YLR403W, strain SFP1, stronger effect = lower value 0.763 | locus YML070W, strain DAK1, stronger effect = lower value 0.714 | locus YMR001C, strain CDC5, stronger effect = lower value 0.981 | locus YMR205C, strain PFK2 (second series), stronger effect = lower value 0.851 | locus YMR277W, strain FCP1, stronger effect = lower value 0.983 | locus YNL006W, strain LST8, stronger effect = lower value 0.98 | locus YNL161W, strain CBK1, stronger effect = lower value 0.97 | locus YNL183C, strain NPR1, stronger effect = lower value 0.689 | locus YNL207W, strain RIO2, stronger effect = lower value 0.97 | locus YNL222W, strain SSU72, stronger effect = lower value 0.983 | locus YOL078W, strain AVO1, stronger effect = lower value 0.986 | locus YOL136C, strain PFK27, stronger effect = lower value 0.753 | locus YOR119C, strain RIO1, stronger effect = lower value 0.861 | locus YOR231W, strain MKK1, stronger effect = lower value 0.699 | locus YOR329C, strain SCD5, stronger effect = lower value 0.975 | locus YPL031C, strain PHO85, stronger effect = lower value 0.738 | locus YPL153C, strain RAD53, stronger effect = lower value 0.747 | locus YPL204W, strain HRR25, stronger effect = lower value 0.731 | locus YPL209C, strain IPL1, stronger effect = lower value 0.981 | locus YPR025C, strain CCL1, stronger effect = lower value 0.979 | locus YPR106W, strain ISR1, stronger effect = lower value 0.979 | locus YPR111W, strain DBF20, stronger effect = lower value 0.954 | strain NNK1, stronger effect = lower value 0.961 | strain TSCII, stronger effect = lower value 0.981
active: locus YFR019W, strain FAB1, stronger effect = lower value 0.753 | locus YHR030C, strain SLT2, stronger effect = lower value 0.29 | locus YKL101W, strain HSL1, stronger effect = lower value 0.633 | locus YLR113W, strain HOG1, stronger effect = lower value 0.52 | locus YNL020C, strain ARK1, stronger effect = lower value 0.689 | locus YNL307C, strain MCK1 (second series), stronger effect = lower value 0.565 | locus YOR061W, strain CKA2, stronger effect = lower value 0.603 | locus YPL256C, strain CLN2, stronger effect = lower value 0.551
